In PubChem BioAssay (NCI):
Compounds without any hit were thinned out: in the full panel of roughly 83,000, 20% have a hit.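 Each cell line was grown in a 96-well plate and treated with one concentration of compound for 48 hours. Values below 10 were considered active.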 A number with no mark means an inactive call. Active and inactive are the calls of the source.

Key:
Experiment in all cases: NCI-60 one-dose screen, 48 h (100 = growth as untreated, 0 = no growth, -100 = all killed)
Details in all cases: 10 µM unless noted
NCI-H23 lung = system: NCI-H23 lung
NCI-H226 lung = system: NCI-H226 lung
NCI-H322M lung = system: NCI-H322M lung
HOP-62 NSCLC = system: HOP-62 NSCLC
NCI-H460 lung = system: NCI-H460 lung
A549/ATCC NSCLC = system: A549/ATCC NSCLC
786-0 renal = system: 786-0 renal
COLO 205 colon = system: COLO 205 colon
DU-145 prostate = system: DU-145 prostate
K-562 leukemia = system: K-562 leukemia
MALME-3M melanoma = system: MALME-3M melanoma
MDA-MB-231 breast = system: MDA-MB-231 breast
RXF 393 renal = system: RXF 393 renal
SF-268 CNS = system: SF-268 CNS
SF-295 CNS = system: SF-295 CNS
SF-539 CNS = system: SF-539 CNS
UACC-257 melanoma = system: UACC-257 melanoma
M14 melanoma = system: M14 melanoma

Row | SMILES | growth (NCI-H23 lung) | growth (NCI-H226 lung) | growth (NCI-H322M lung) | growth (HOP-62 NSCLC) | growth (NCI-H460 lung) | growth (A549/ATCC NSCLC) | growth (786-0 renal) | growth (COLO 205 colon) | growth (DU-145 prostate) | growth (K-562 leukemia) | growth (MALME-3M melanoma) | growth (MDA-MB-231 breast) | growth (RXF 393 renal) | growth (SF-268 CNS) | growth (SF-295 CNS) | growth (SF-539 CNS) | growth (UACC-257 melanoma) | growth (M14 melanoma)
1 | CC(C)(c1ccccc1)c1cc(O)c(C(C)(C)c2ccccc2)cc1O | 38% | 43.2% | 59.7% | 63% | 21.9% | 28.5% | 30.5% | 17% | 63.3% | 13% | 48.5% | -1.39% (active) | 63.4% | 38.7% | 25% | 50.4% | 11.3% | 11.9%
2 | O=C(O/C(=C/c1ccccc1)C(F)(F)F)c1ccccc1 | 109% | 102% | 125% | 105% | 117% | 101% | 107% | 99.3% | 102% | 101% | 118% | 95% | 108% | 96% | 114% | 103% | 101% | 107%
3 | CNC(=O)OC1C(O[C@H]2C[C@H]3[C@@H]4CC=C5C[C@@H](O)CC[C@]5(C)[C@H]4CC[C@]3(C)[C@H]2[C@H](C)C(=O)CCC(C)C)OCC(O)C1OC1OCC(O)C(O)C1OC(=O)c1ccc(OC)cc1 (stereo not given in full) | 39.3% | 3.4% (active) | 57.6% | 0.544% (active) | 1.55% (active) | 11.5% | -14.3% (active) | -42.8% (active) | 42% | -20.5% (active) | 4.11% (active) | 32.5% | -64.4% (active) | 0.344% (active) | -63.3% (active) | -53.5% (active) | -54.9% (active) | -65.5% (active)
4 | Cc1cc(O)c2cc3c(O)c(O)ccc3cc2c1 | 101% | 115% | 119% | 120% | 125% | 117% | 91.5% | 123% | 105% | 90.8% | 109% | 95.2% | 107% | 135% | 109% | 100% | 132% | 128%
5 | CN1C(=O)N(C)C2C1NN=c1s/c(=C\c3ccsc3)c(=O)n12 (stereo not given) | 59.4% | 46.1% | 65.1% | 46.8% | 18.2% | 42.2% | 47.6% | 41.1% | 74.9% | 13.5% | 54.3% | 66.8% | 51.6% | 64.4% | 25% | 40.2% | 60.9% | 22.7%
6 | CN(C)c1ccc(C2(Cl)c3ccccc3N(C)c3ccccc32)cc1 | 44.2% | 69.1% | 75.9% | 29.9% | 36.9% | 60% | 62.1% | 43.1% | 50.5% | 51% | 48.5% | 69.1% | 74% | 18.2% | 66.3% | 86.9% | 54.4% | 53.4%
7 | CC(C)CC(=O)C(CCc1ccccn1)C(C)C (stereo not given) | 98.4% | 97.9% | 116% | 112% | 107% | 93.9% | 105% | 130% | 111% | 107% | 109% | 108% | 124% | 103% | 95.2% | 106% | 92.4% | 105%
8 | CC(C)[C@@H]1C=C2CC[C@H]3[C@](C)(CN)CCC[C@]3(C)[C@H]2CC1 | 95.4% | 98.7% | -6.11% (active) | 59.8% | -69.7% (active) | 95.5% | 78% | -89.7% (active) | 44.1% | 17.5% | 60.2% | 61.3% | 87.9% | 43.4% | 54.8% | 102% | 104% | 89.3%
9 | CN(C)CCCn1c(=O)c2cc([N+](=O)[O-])ccc2c2cnc3[nH]ccc3c21 | 58.8% | 44.3% | 46.3% | 45.1% | 17.3% | 41.5% | 7.2% (active) | 28% | 50.5% | -32.4% (active) | 68.8% | 65.5% | 56.3% | 45.9% | 43.9% | 50.9% | 87.2% | 67.6%
10 | CNCCCn1c2c(c3ccc(Cl)cc3c1=O)C(=O)c1cc(OC)cnc1-2 | 34% | 43% | 61.8% | 17.6% | -77.3% (active) | -88.5% (active) | -85.1% (active) | 51.9% | -85.2% (active) | -66% (active) | 72.8% | 77.3% | 61.2% | 34.7% | 14.6% | 29.1% | 56.9% | 36%
11 | O=C(CCl)Nc1cc(O)c2c(c1)C(=O)c1cccc(O)c1C2=O | -45% (active) | -20.6% (active) | 59% | -100% (active) | -43.5% (active) | 91% | -71.5% (active) | -81.5% (active) | -82.5% (active) | -46.2% (active) | -72.9% (active) | -27.7% (active) | -67.1% (active) | -49.5% (active) | 61.7% | -32.3% (active) | 5.96% (active) | -33.2% (active)
12 | CCOc1cc(/C=N\NC(=O)C[N+](C)(C)C)ccc1O | 104% | 97.5% | 123% | 115% | 114% | 105% | 113% | 119% | 116% | 73.4% | 115% | 127% | 120% | 109% | 111% | 120% | 112% | 118%
13 | C#Cc1cccc(Nc2nc3cc([N+](=O)[O-])ccc3nc2Nc2ccc(O)cc2)c1 | 9.92% (active) | 50.3% | 16.8% | 21.4% | -24% (active) | 11.3% | -11.7% (active) | -49.9% (active) | 23.3% | -30% (active) | 51.2% | -48.2% (active) | 54.8% | 27.3% | 1.66% (active) | 21.8% | 25.9% | -52.5% (active)
14 | Clc1cc2nc(-c3ccccc3)c(-c3ccccc3)nc2cc1Cl | 79.6% | 89.7% | 106% | 89.9% | 94.8% | 100% | 103% | 115% | 103% | – | 85.8% | 88% | 110% | 105% | 98.7% | 97.3% | 111% | 85.9%
15 | COc1cc(C2CC(c3ccc(Cl)cc3)=NN2C(C)=O)ccc1Oc1ccnc2cc(Cl)ccc12 (stereo not given) | 64.1% | 19.5% | 53.3% | 23.1% | 30.8% | 42.6% | 33.6% | 26.2% | 36.6% | 65.3% | 53.9% | 36.1% | 46.1% | 57.5% | 18.3% | 40.2% | 68.5% | 79.9%
16 | CCN(CC)c1ccc(/C=N/NC(=O)C[N+](C)(C)C)cc1 | 99.4% | 98.9% | 115% | 99.2% | 110% | 100% | 101% | 111% | 113% | 54.3% | 92.6% | 119% | 112% | 110% | 109% | 110% | 104% | 110%
17 | Cc1cc(N)cc(C)c1-c1c(Br)cc(N)cc1Br | 50.9% | 69.2% | 18.8% | 25.1% | 17.4% | 25.2% | 26.7% | 11.9% | 28.6% | 8.58% (active) | 14% | 42.6% | -22.9% (active) | 41.4% | -14% (active) | 15.3% | 62% | 10.8%
